Experimental data published in the supplement of paper PMC10646978.
± gives the standard deviation.

Assays:
Settings in all cases: modulator concentration 10 µM
[1] = system: RAW-Dual (murine macrophage reporter line); experiment: NF-kB reporter (SEAP) activity fold change vs agonist alone; higher = enhanced NF-kB activity
In short: (§1)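 RAW-Dual murine macrophage reporter cells were seeded at 50 000 per well in 384-well plates and pre-incubated 1 hour at 37 °C with compound pin-transferred to 10 μM final. After 1 hour, a PRR agonist was added and cells incubated overnight. Supernatant NF-κB (SEAP, QUANTI-Blue, 620 nm absorbance) and IRF (Lucia luciferase, QUANTI-Luc, luminescence) signals were divided by the mean agonist-only control on the same plate to give fold change. Two replicate plates were averaged, with errors by propagation.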

[2] = system: RAW-Dual (murine macrophage reporter line); experiment: IRF reporter (Lucia luciferase) activity fold change vs agonist alone; higher = enhanced IRF activity
In short: as §1

[3] = system: RAW-Dual (murine macrophage reporter line); experiment: viability score (confluency relative to resting cells, overnight) (fraction); higher = more viable, active = viable (0.7 or more)
In short: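 Two confluency masks, generated with IncuCyte software over all imaged wells, were applied to IncuCyte images of RAW-Dual macrophages. The cells, in 384-well plates, had been exposed overnight to 10 μM final compound. The viability score is confluency as a fraction of resting cells, and a compound met the cutoff only with both masks above 70% of resting cells.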

[4] = agonist: CpG ODN 1826 0.5 ug/mL

NC(=O)c1cn(Cc2c(F)cccc2F)nn1
NF-kB reporter [1, 4]: 1.01 ± 0.075
NF-kB reporter ([1]; agonist: LPS 0.1 ug/mL): 0.951 ± 0.12
NF-kB reporter ([1]; agonist: MPLA […]): 1 ± 0.049
IRF reporter ([2]; agonist: 3'3'-cGAMP 10 ug/mL): 1.17 ± 0.3
IRF reporter ([2]; agonist: LPS 0.1 ug/mL): 0.923 ± 0.08
IRF reporter ([2]; agonist: MPLA […]): 0.906 ± 0.12
viability score [3]: 0.999 (active)

COc1ccc2c(c1)c(CC(=O)O)c(C)n2C(=O)c1ccc(Cl)cc1
NF-kB reporter [1, 4]: 1.23 ± 0.21
NF-kB reporter ([1]; agonist: LPS 0.1 ug/mL): 1.06 ± 0.16
NF-kB reporter ([1]; agonist: MPLA […]): 0.951 ± 0.054
IRF reporter ([2]; agonist: 3'3'-cGAMP 10 ug/mL): 1.05 ± 0.034
IRF reporter ([2]; agonist: LPS 0.1 ug/mL): 1.25 ± 0.14
IRF reporter ([2]; agonist: MPLA […]): 1.29 ± 0.1
viability score [3]: 1 (active)

O=C(NC1CC2CCC1C2)c1ccccc1 (configuration not stated)
NF-kB reporter [1, 4]: 0.907 ± 0.09
NF-kB reporter ([1]; agonist: LPS 0.1 ug/mL): 0.994 ± 0.081
NF-kB reporter ([1]; agonist: MPLA […]): 0.972 ± 0.046
IRF reporter ([2]; agonist: 3'3'-cGAMP 10 ug/mL): 1.02 ± 0.11
IRF reporter ([2]; agonist: LPS 0.1 ug/mL): 1.01 ± 0.13
IRF reporter ([2]; agonist: MPLA […]): 0.869 ± 0.15
viability score [3]: 0.995 (active)

CCN(CC)c1nc(-c2ccccc2Cl)c2cc(Br)ccc2n1
NF-kB reporter [1, 4]: 0.999 ± 0.081
NF-kB reporter ([1]; agonist: LPS 0.1 ug/mL): 0.975 ± 0.1
NF-kB reporter ([1]; agonist: MPLA […]): 1.02 ± 0.042
IRF reporter ([2]; agonist: 3'3'-cGAMP 10 ug/mL): 0.786 ± 0.058
IRF reporter ([2]; agonist: LPS 0.1 ug/mL): 1.05 ± 0.14
IRF reporter ([2]; agonist: MPLA […]): 1.14 ± 0.25
viability score [3]: 1 (active)

CCOc1ccc(C(CN)N2CCOCC2)cc1 (configuration not stated)
NF-kB reporter [1, 4]: 1.07 ± 0.048
NF-kB reporter ([1]; agonist: LPS 0.1 ug/mL): 0.934 ± 0.079
NF-kB reporter ([1]; agonist: MPLA […]): 1.08 ± 0.075
IRF reporter ([2]; agonist: 3'3'-cGAMP 10 ug/mL): 0.943 ± 0.046
IRF reporter ([2]; agonist: LPS 0.1 ug/mL): 1.33 ± 0.28
IRF reporter ([2]; agonist: MPLA […]): 1.29 ± 0.44
viability score [3]: 0.941 (active)

Cc1ccc2[nH]c(=O)c(-c3cc(-c4ccccc4)c4ccccc4n3)c(-c3ccccc3)c2c1
NF-kB reporter [1, 4]: 0.938 ± 0.081
NF-kB reporter ([1]; agonist: LPS 0.1 ug/mL): 1.1 ± 0.11
NF-kB reporter ([1]; agonist: MPLA […]): 0.816 ± 0.051
IRF reporter ([2]; agonist: 3'3'-cGAMP 10 ug/mL): 1.08 ± 0.037
IRF reporter ([2]; agonist: LPS 0.1 ug/mL): 1.17 ± 0.19
IRF reporter ([2]; agonist: MPLA […]): 1.04 ± 0.072
viability score [3]: 1.02 (active)

CC(=O)Oc1cc(C(F)(F)F)ccc1C(=O)O
NF-kB reporter [1, 4]: 0.977 ± 0.13
NF-kB reporter ([1]; agonist: LPS 0.1 ug/mL): 1.05 ± 0.19
NF-kB reporter ([1]; agonist: MPLA […]): 0.91 ± 0.053
IRF reporter ([2]; agonist: 3'3'-cGAMP 10 ug/mL): 0.976 ± 0.03
IRF reporter ([2]; agonist: LPS 0.1 ug/mL): 1.32 ± 0.32
IRF reporter ([2]; agonist: MPLA […]): 1.21 ± 0.23
viability score [3]: 1 (active)

COCCOC(=O)C1=C(C)NC(=S)NC1c1ccccc1OC (configuration not stated)
NF-kB reporter [1, 4]: 1.03 ± 0.098
NF-kB reporter ([1]; agonist: LPS 0.1 ug/mL): 0.995 ± 0.056
NF-kB reporter ([1]; agonist: MPLA […]): 0.956 ± 0.11
IRF reporter ([2]; agonist: 3'3'-cGAMP 10 ug/mL): 0.964 ± 0.039
IRF reporter ([2]; agonist: LPS 0.1 ug/mL): 1.38 ± 0.095
IRF reporter ([2]; agonist: MPLA […]): 1.19 ± 0.22
viability score [3]: 1.01 (active)

CN(C)CC/C=C1/c2ccccc2COc2ccc(CC(=O)O)cc21.Cl
NF-kB reporter [1, 4]: 1.35 ± 0.26
NF-kB reporter ([1]; agonist: LPS 0.1 ug/mL): 1.22 ± 0.36
NF-kB reporter ([1]; agonist: MPLA […]): 1.66 ± 0.75
IRF reporter ([2]; agonist: 3'3'-cGAMP 10 ug/mL): 0.953 ± 0.039
IRF reporter ([2]; agonist: LPS 0.1 ug/mL): 1.42 ± 0.17
IRF reporter ([2]; agonist: MPLA […]): 1.2 ± 0.094
viability score [3]: 0.992 (active)

Cl.OC(CC#CCN1CCCC1)(c1ccccc1)c1ccccc1
NF-kB reporter [1, 4]: 0.726 ± 0.13
NF-kB reporter ([1]; agonist: LPS 0.1 ug/mL): 1.08 ± 0.086
NF-kB reporter ([1]; agonist: MPLA […]): 0.967 ± 0.074
IRF reporter ([2]; agonist: 3'3'-cGAMP 10 ug/mL): 0.748 ± 0.019
IRF reporter ([2]; agonist: LPS 0.1 ug/mL): 1.28 ± 0.15
IRF reporter ([2]; agonist: MPLA […]): 1.42 ± 0.17
viability score [3]: 0.597 (inactive)

CC1=CCCC(=O)C2CC(C)(C)C2CC1 (configuration not stated)
NF-kB reporter [1, 4]: 0.95 ± 0.13
NF-kB reporter ([1]; agonist: LPS 0.1 ug/mL): 0.857 ± 0.11
NF-kB reporter ([1]; agonist: MPLA […]): 0.89 ± 0.083
IRF reporter ([2]; agonist: 3'3'-cGAMP 10 ug/mL): 0.876 ± 0.031
IRF reporter ([2]; agonist: LPS 0.1 ug/mL): 1.05 ± 0.15
IRF reporter ([2]; agonist: MPLA […]): 1.05 ± 0.3
viability score [3]: 1.05 (active)
